Measurements from PubChem BioAssay AID1159580 (chemical genetic matrix, 2015).
Out of some 5,500 compounds screened, about 2,000 (36%) were called active. Inconclusive results (about 18%) are left out. Rule as the data show it: active = normalized growth mostly below about 0.91 (no sharp cut-off); inconclusive = no clear call, values can overlap the other calls; inactive = mostly above about 0.92. Some of the results follow.

Test: chemical genetic growth profiling, strain panel (AID 1159580);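 also: tested at 20 µM; growth read once vehicle control cultures reached saturation at 30 °C; 1 = growth at the plate median or of vehicle wells; lower values mean less growth of the strain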
Conditions: growth OD

Measured: normalized growth

C=C/C(C)=C\CC1C(C)(O)CCC2C(C)(C)CCCC21C (stereo unspecified)
inactive: S. cerevisiae deletion strains, locus YOL012C, strain htz1 0.258 | S. cerevisiae deletion strains, locus YPR141C, strain kar3, active compounds read low 0.958
active: S. cerevisiae deletion strains, locus YKL085W, strain MDH1, active compounds read low 0.0898 | S. cerevisiae deletion strains, locus YKL190W, strain CNB1, active compounds read low 0.0889 | S. cerevisiae deletion strains, locus YKR001C, strain vps1, active compounds read low 0.0677 | S. cerevisiae deletion strains, locus YLR039C, strain RIC1, active compounds read low 0.111 | S. cerevisiae deletion strains, locus YLR058C, strain SHM2, active compounds read low 0.0878 | S. cerevisiae deletion strains, locus YLR102C, strain apc9, active compounds read low 0.186 | S. cerevisiae deletion strains, locus YLR262C, strain YPT6, active compounds read low 0.121 | S. cerevisiae deletion strains, locus YLR268W, strain sec22, active compounds read low 0.0849 | S. cerevisiae deletion strains, locus YLR330W, strain CHS5, active compounds read low 0.057 | S. cerevisiae deletion strains, locus YLR342W, strain FKS1 (second series), active compounds read low 0.0927 | S. cerevisiae deletion strains, locus YLR371W, strain rom2, active compounds read low 0.0695 | S. cerevisiae deletion strains, locus YLR418C, strain cdc73, active compounds read low 0.107 | S. cerevisiae deletion strains, locus YML016C, strain PPZ1, active compounds read low 0.0581 | S. cerevisiae deletion strains, locus YML032C, strain rad52, active compounds read low 0.621 | S. cerevisiae deletion strains, locus YML124C, strain tub3, active compounds read low 0.184 | S. cerevisiae deletion strains, locus YMR078C, strain ctf18, active compounds read low 0.0993 | S. cerevisiae deletion strains, locus YMR223W, strain ubp8, active compounds read low 0.0709 | S. cerevisiae deletion strains, locus YMR263W, strain SAP30, active compounds read low 0.153 | S. cerevisiae deletion strains, locus YMR307W, strain GAS1, active compounds read low 0.127 | S. cerevisiae deletion strains, locus YNL067W, strain RPL9B, active compounds read low 0.421 | S. cerevisiae deletion strains, locus YNL128W, strain TEP1, active compounds read low 0.0735 | S. cerevisiae deletion strains, locus YNL153C, strain GIM3, active compounds read low 0.215 | S. cerevisiae deletion strains, locus YNL233W, strain BNI4, active compounds read low 0.0602 | S. cerevisiae deletion strains, locus YNL250W, strain rad50, active compounds read low 0.894 | S. cerevisiae deletion strains, locus YNL271C, strain bni1, active compounds read low 0.336 | S. cerevisiae deletion strains, locus YNL298W, strain CLA4, active compounds read low 0.611 | S. cerevisiae deletion strains, locus YNL307C, strain MCK1, active compounds read low 0.072 | S. cerevisiae deletion strains, locus YNL322C, strain KRE1, active compounds read low 0.169 | S. cerevisiae deletion strains, locus YNR052C, strain pop2, active compounds read low 0.527 | S. cerevisiae deletion strains, locus YOL006C, strain TOP1, active compounds read low 0.128 | S. cerevisiae deletion strains, locus YOL147C, strain pex11, active compounds read low 0.152 | S. cerevisiae deletion strains, locus YOR061W, strain CKA2, active compounds read low 0.05 | S. cerevisiae deletion strains, locus YOR069W, strain VPS5, active compounds read low 0.078 | S. cerevisiae deletion strains, locus YOR136W, strain idh2, active compounds read low 0.101 | S. cerevisiae deletion strains, locus YOR144C, strain elg1, active compounds read low 0.423 | S. cerevisiae deletion strains, locus YOR184W, strain ser1, active compounds read low 0.0788 | S. cerevisiae deletion strains, locus YOR316C, strain cot1, active compounds read low 0.113 | S. cerevisiae deletion strains, locus YPL055C, strain LGE1, active compounds read low 0.201 | S. cerevisiae deletion strains, locus YPL241C, strain CIN2, active compounds read low 0.358 | S. cerevisiae deletion strains, locus YPR119W, strain clb2, active compounds read low 0.079 | S. cerevisiae deletion strains, locus YPR163C, strain tif3, active compounds read low 0.0854 | S. cerevisiae deletion strains, locus YPR167C, strain met16, active compounds read low 0.067 | S. cerevisiae deletion strains, strain wtn01, active compounds read low 0.0803 | S. cerevisiae strains, strain wild type, active compounds read low 0.125
